# Compound activity (PubChem)
# ClpP mod: qHTS Assay for Activators of ClpP. 340,000 tested, 1.9% active. purified B. subtilis ClpP, FRET peptide cleavage, 20 min. ATP-dependent Clp protease proteolytic subunit (Bacillus subtilis (strain 168)), P80244. Potency, µM (highest dose often 57.5 µM), without a hit: at the top dose activity change, negative = active; active = well fitted falling curve with a large enough effect; inconclusive = small, poorly fitted or top-dose-only effect; inactive = no such curve, though single readings can be large or run the other way; also: potency is read from the fitted curve at half-maximal effect; the source files actives as falling curves though it sought activators and does not explain the sign; nearly all actives have a fitted effect of over 65% in size
#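 FRET quenching reversal measured ClpP activation: 10 microg/mL B. subtilis ClpP at pH 8 with the FRET-FV decapeptide, read at 430 nm after 320 nm excitation. The 20-min minus 0-min signal was scaled between DMSO/no-enzyme wells and ADEP (5.8 microM final).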
# TCR act: T cell receptor activation; primary human leukocytes, anti-CD3, IL-2 HTRF, 48 h; Potency, µM (doses to about 9.22 µM), for inactives: at the top dose activation of IL-2 secretion, actives largely listed as activators; 330,000 tested, under 10 active; AID 504894; also: % of control where 0% means no effect
#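 IL-2 produced over 48 hr by a-CD3 bead-stimulated primary human leukocytes exposed to compounds was detected with a homogeneous time-resolved FRET immunoassay, 665nm acceptor signal after 320nm excitation.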
# Sfp PPTase inh: blocks B. subtilis Sfp PPTase activity | Q9F4F7 | Biochemical Sfp PPTase activity, qHTS | Potency, µM, for the others: largest response in the series, negative = inhibition, most hits filed as inhibitors | 310,000 tested, 3.5% active | AID 1490;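 also: the enzyme is Sfp with the accession as filed and its product quenches rhodamine fluorescence; potency is read from the fitted curve at half-maximal effect; 0% = enzyme reaction without inhibitor and -100% = no enzyme wells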
#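 Fluorescence-quenching assay: 15 nM Sfp-PPTase preincubated 15 min at room temperature with compound, then 5 uM rhodamine-CoA and 12.5 uM BHQ-2-labelled YbbR peptide added. Fluorescence (ex 525/em 598 nm) read at start and after 30 min; difference gives rate.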
# uPA generation: inhibitors of cell surface uPA generation | cell surface uPA generation assay, qHTS | Potency, µM (top dose mostly 38.3 µM), without a hit: at the top dose activity change, negative = inhibition, usual class: inhibitors | 330,000 tested, 0.31% active; active = well fitted inhibition curve with a large enough effect; inconclusive = small, poorly fitted or top-dose-only effect; inactive = no such curve, though single readings can be large or run the other way; tested in mouse RAW 264.7 cells; also: potency is read from the fitted curve at half-maximal effect; % is scaled to controls: 0 for no effect and ±100 for the full control effect; nearly all actives have a fitted effect of over 55% in size
# Active calls of the source: *; ? = inconclusive; . = not tested or not shown; ! = a repeat was not active; [ ] = dose if it differs, or a comment. Only some compounds are listed: those with a hit (about 4.2% of all), similar ones and a draw of the others. Unless noted, calls follow the shape of the dose curve; as a rule, active = well fitted curve in the direction sought with a large enough effect; inconclusive = small, poorly fitted or top-dose-only effect, or another doubt; inactive = no such curve, though single readings can be large; an effect the other way counts as inactive or inconclusive.
SMILES,ClpP mod,TCR act,Sfp PPTase inh,uPA generation
COc1cc2c(cc1OC)C(COc1ccccc1OC)N(C(=O)c1ccccc1OC)CC2 (stereo not given),0%,.,.,.
Cc1nnc(Sc2cc(NCCO)c([N+](=O)[O-])c3nonc23)s1,1%,6%,6.3µM*,-14%
CCOC(=O)c1cnc(-n2nc(C)cc2C)nc1Nc1ccccc1OC,.,.,12%,.
COc1cc(OC)c(NC(=O)c2csc3c2CCC(C)C3)cc1Cl (stereo not given),4%,.,.,.
O=C(NCc1cccc(F)c1)c1ccccc1NC(=O)c1nsc2ccccc12,28µM*,.,.,.
CCOC(=O)Cn1nnnc1CN(Cc1ccccc1)Cc1cc2cc(CC)ccc2[nH]c1=O,-9%,.,3%,-1%
COc1cc(CNc2ccc3c(c2)CCC3)cc(OC)c1O,-4%,9%,40µM*,.
O=C(CN1C(=O)/C(=C2\SC(=S)N(C3CCS(=O)(=O)C3)C2=O)c2ccccc21)Nc1ccccc1 (stereo not given),1%,3%[46.1 µM],28µM*,-8%
COc1ccc(CCN(C)Cc2ccc(C(=O)Nc3ccccc3)cc2)cc1OC,-2%,6%,-5%,-4%
COCCn1c(=O)[nH]c2cc(C(=O)NCC3CCCO3)ccc2c1=O (stereo not given),28µM*,-8%,8%,2%
CCOc1cc(CNC(C)(C)CO)cc(Br)c1OCc1ccc(Cl)cc1Cl,1%,.,45µM*,2%
c1ccc(CN2CCN(c3nc(-c4ccccc4)nc(-n4ccnc4)n3)CC2)cc1,0%,7%,32µM*,.
C1=Cc2ccccc2/C1=C(\Cc1ccncc1)Oc1ccncc1,2%,.,.,.
C=CC1=C(C)C2=NC1=CC1=NC(=CC3=NC(=CC4=NC(=C2)C(C)=C4CCC(=O)O)C(CCC(=O)O)=C3C)C(C=C)=C1C.[Zn],.,.,4.5µM*,.
OC[C@H]1NC[C@H](O)[C@@H](O)[C@@H]1O,.,.,13%,.
CCOC(=O)c1c(-c2ccccc2)csc1NC(=O)C(C)NCCCN1CCOCC1 (stereo not given),-5%,4%,40µM*,-4%
CCOC(=O)C1=C(c2ccccc2)N=c2s/c(=C\c3ccco3)c(=O)n2C1c1cccs1 (stereo not given),0%,2%,50µM*,4%
CCOc1ccc(S(=O)(=O)Nc2cc3c(C(=O)OCc4ccccc4)c(C)oc3c3ccccc23)cc1,1%,.,.,.
CC(C)[C@H](CO)NC(=O)[C@H]1O[C@@H](n2ccc(=O)[nH]c2=O)[C@H](O)[C@@H]1O,0%,.,.,.
CC(=O)N1N=C(c2c(-c3ccccc3)c3cc(Br)ccc3[nH]c2=O)CC1c1ccco1 (stereo not given),-5%,1%,40µM*,?
COc1ccccc1NC(=S)NCc1cccs1,13µM*,-2%[46.1 µM],3%,-3%
Fc1cc(F)c(NC(=S)N2CCOCC2)c(F)c1,-2%,7%,3%,-6%
CC1=C(C(=O)Nc2ccccc2)C(c2ccncc2)n2nc(SCc3ccccc3)nc2N1 (stereo not given),0%,.,.,.
CCc1ccccc1NC(=O)c1cnc2sc(N3CCOCC3)nn2c1=O,-1%,.,.,.
O=C1NC[C@H](Cc2ccccc2)N(C[C@@H]2CCCN2C[C@H](Cc2ccccc2)N2C[C@H](Cc3ccccc3)N(CCc3ccccc3)C(=O)C2=O)C1=O,-4%,.,.,.
SMILES,ClpP mod,TCR act,Sfp PPTase inh,uPA generation
CC(C)Cc1nc2oc3c(Cl)ncnc3c2c2c1CCC2,32µM*,4%,-8%,.
c1ccc(CNc2cc(-c3cccnc3)ncn2)cc1,.,.,8%,.
S=c1[nH]nc(-c2cc(-c3ccco3)[nH]n2)n1-c1ccccc1,-8%,-3%,89µM*,0%
Cc1ccc(NC(=S)Nn2cnnc2)c(C)c1,.,.,40µM*,.
N#CCCSc1ccccc1NC(=O)c1ccc(S(=O)(=O)N2CCCC2)cc1,.,.,5.6µM*,.
Cc1oc(-c2nc3ccccc3n2C)cc1C(=O)c1ccccc1,0%,0%[46.1 µM],22µM*,-6%
CN(C)CCn1cnc2c(c1=N)C(c1ccccc1)c1ccc3ccccc3c1O2 (stereo not given),1%,3%,-10%,-20%
O=C(COC(=O)c1c2c(nc3ccccc13)/C(=C/c1ccco1)CC2)NC1CCCC1,-4%,-3%[46.1 µM],50µM*,-5%
CCc1cc2c(=O)c(-c3cnn(-c4ccccc4)c3)c(C)oc2c(CN2CCCCC2)c1O,28µM*,4%,5%,.
CC(=O)N(O)CCCCCNC(=O)CCC(=O)N(O)CCCCCNC(=O)CCC(=O)N(O)CCCCCN,-3%,2%,45µM*!,-18%
COc1cc2nc(N3CCN(C(=O)C4COc5ccccc5O4)CC3)nc(N)c2cc1OC (stereo not given),5%,8%,56µM*,-28%
Cc1c(C(=O)N/N=C/c2ccccc2)[nH]c2ccc(Cl)cc12,-1%,-7%[46.1 µM],15%,2.8µM*
CCOC(=O)N1CCN(C(=O)Nc2ccc3oc(C)nc3c2)CC1,-2%,-1%,-8%,2%
N#Cc1c(Cl)nsc1NN,.,8%,40µM*,-3%
O=[N+]([O-])c1cc(Cc2ccccc2)cc(C=Nc2ccc(N3CCOCC3)cc2)c1O,-2%,5%[46.1 µM],-17%,6%
COc1ccccc1-c1cc(C(=O)NC2CCN(C)CC2)c2ccc(Cl)c(C)c2n1,-12%,-11%,56µM*,0%
CS(=O)(=O)N1CCN(Cc2ccc(C(F)(F)F)cc2)CC1,-1%,8%,56µM*,0%
COc1ccccc1C1=Nn2c(nnc2-c2ccccc2OC)SC1,.,.,3%,.
CCOC(=O)c1cccc(NC(=O)c2ccc3c(Cl)c4c(nc3c2)CCC4)c1,-6%,.,.,.
Cc1cc(-c2cc(-c3ccc(Cl)cc3)on2)nc(NCC2CC2)n1,14µM*,1%,11%,-2%
COc1cc(/C=C(/C#N)c2ccc(F)cc2)ccc1Oc1ccc([N+](=O)[O-])cn1,32µM*,5%[46.1 µM],15%,-1%
Cc1cc(C(=O)N2CCC2(C)C(=O)O)nn1C(C)(C)C (stereo not given),0%,.,.,.
C[n+]1c(/C=C/c2ccnc3ccccc23)cc(/C=C/c2ccnc3ccccc23)c2ccccc21,0%,.,.,.
[O-]c1c[n+](-c2ccccc2)no1,-3%,3%,1%,-1%
c1ccc(CN2CCN(c3nc(NCc4ccco4)c4ccccc4n3)CC2)cc1,-15%,0%,45µM*,-14%
O=C(C[N+]12CCCc3cccc(c31)CCC2)c1ccccc1,-30%,.,.,.
CN(C)C=NC(=O)c1cn(-c2ccc(F)cc2)c(=O)c2ccccc12,.,-6%,19%,3%
CCc1ccc(-n2c(=O)c3ccccc3n3c(=S)[nH]nc23)cc1,-5%,2%,45µM*,-5%
